In the library only some 3.7% were active in any assay of this set; here they are far more common.
A549 viability: Nrf2 qHTS screen for inhibitors: counterscreen for cytotoxicity. A549 ARE-Fluc cells, CellTiter-Fluor viability, 18-24 h. Potency, µM (top dose mostly 46 µM), for inactives: top-dose activity change, negative = cytotoxicity, actives largely listed as inhibitors. 390,000 tested, 0.16% active; also: % is scaled to controls: 0 for no effect and ±100 for the full control effect
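A549 ARE_Fluc cells in 5% FBS OPTI-MEM were exposed to compounds in concentration-response for 18-24 h at 37 deg C. Viability was read by CellTiter-Fluor fluorescence (Ex 405/Em 525) after 30 min, before the luciferase read.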
ELG1 DNA repair: qHTS screen for small molecules that inhibit ELG1-dependent DNA repair in human embryonic kidney (HEK293T) cells expressing luciferase-tagged ELG1 | HEK293T ELG1-luciferase reporter, luminescence, 16 h; DNA damage induced by 5-fluorouridine | Potency, µM (titrated, usually from 46.1 µM), inactives show at the top dose activity change, negative = inhibition, actives largely listed as inhibitors | 330,000 tested, 2.3% active | AID 504467, 2011; also: % is scaled to controls: 0 for no effect and ±100 for the full control effect; nearly all actives have a fitted effect of over 55% in size
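Step one: seed 2,000 cells per well. Step two: pin-transfer compound or DMSO alongside 5-fluorouridine. Step three: incubate 16 hr, 37 °C, 5% CO2. Step four: add ONE-Glo, wait 30 min, read luminescence.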
Nrf2 activator: qHTS of Nrf2 Activators; AREc32 ARE-luciferase reporter (MCF7-derived line), luminescence, 24 h; Potency, µM (series often up to 46.1 µM), for the others: at the highest dose activation, actives largely listed as activators; 410,000 tested, 0.31% active; also: % of control where 0% means no effect; nearly all actives have a fitted effect of over 65% in size
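Reporter line AREc32 (ARE-Fluc), seeded overnight in OPTI-MEM with 5% FBS; compound pin-transferred, 24 hr at 37 deg C, 5% CO2; luminescent read-out.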
Nrf2 inh: Nrf2 qHTS screen for inhibitors | 360,000 tested, 2.1% active | AID 504444, 2011 | A549 ARE-Fluc reporter, luciferase luminescence, 18-24 h | Potency, µM (titrated, usually from 46 µM), for inactives: at the highest dose activity change, negative = inhibition, hits mostly inhibitors; also: % is scaled to controls: 0 for no effect and ±100 for the full control effect; nearly all actives have a fitted effect of over 60% in size
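Nrf2 function is reported as luminescence of an ARE-controlled luciferase in A549 cells. Compounds were tested at several concentrations, and a CellTiter-Fluor read on the same wells flagged cytotoxicity.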
Starred values were filed as active, the others as inactive; u = inconclusive; x = no result given; ! = not confirmed by another sample; [ ] = dose if it differs, or a comment. Calls follow the shape of the dose curve; as a rule, active = well fitted curve in the direction sought with a large enough effect; inconclusive = small, poorly fitted or top-dose-only effect, or another doubt; inactive = no such curve, though single readings can be large; an effect the other way counts as inactive or inconclusive. Potency is read from the fitted curve at half-maximal effect.

SMILES	A549 viability	ELG1 DNA repair	Nrf2 activator	Nrf2 inh
O=C(CSc1cn(CC(=O)N2CCOCC2)c2ccccc12)Nc1ccccc1F	8%	x	0%	-1%
CCOC(=O)CNC(=S)N(Cc1cccs1)C1CCCCC1	0%	-5%	0%	1%
O=S(=O)(c1cccc(C(F)(F)F)c1)N1CCC(Oc2ccc(-n3cnnn3)cc2)CC1	u	x	0%	18µM*
CC(C)(C)c1ccc(OCCC(=O)Nc2ccc(N3CCOCC3)cc2N2CCOCC2)cc1	-19%	21µM*	8%	u
COc1ccc(Cn2c(C)nnc2-c2cnn(C)c2N)cc1	-1%	3%	0%	-4%
Cc1ccc(NC(=S)Nc2ccc(C(C)C)cc2)cc1S(=O)(=O)N1CCCCCC1	u	12µM*	11%	12µM*
CC(C)(C)[C@H]1C=C(C(=O)N2CCN(Cc3ccc4c(c3)OCO4)CC2)O[C@@H](OCc2ccc(CO)cc2)C1	-7%	5.2µM*	4%	-13%
Cc1nc(N2CCOCC2)nc(N2CCCCC2C)c1[N+](=O)[O-] (stereo not given)	-5%	21%	0%	2%
O=C(NC1CC1)c1cccc(NC(=O)c2cnn(-c3ccccc3)n2)c1	-5%	12µM*	3%	-6%
O=C(Nc1cccc(NC(=O)c2ccc(-c3ccc(Br)cc3)o2)c1)c1ccccc1	-14%	18µM*	1%	5%
COc1ccc(OC)c(-c2csc(NC(=O)Cc3ccccc3)n2)c1	-17%	-24%	3%	18µM*
CS(=O)(=O)Nc1ccc(C2=NN(C(=O)c3ccccc3)C(c3cccs3)C2)cc1 (stereo not given)	-11%	u	3%	u
CNc1nc2c(c(=O)n(C)c(=O)n2C)n1Cc1ccccc1	-16%	-2%	1%	7.3µM*
Cc1ccc(Cl)cc1N1CCN(C(=O)c2cnc(N3CCOCC3)c3ccccc23)CC1	-19%	x	-4%	x
CCOc1ccc(/C=C2\C(=O)c3ccccc3OC2c2ccccc2)cc1 (stereo not given)	-4%	5%	0%	-1%
Cc1ccc(NC(=O)C(=O)NCc2ccc(Cl)cc2)cc1	-8%	x	2%	6%
O=C(c1ccco1)N1CCCC(c2nc(-c3ccc(S(=O)(=O)NCc4ccccc4)cc3)no2)C1 (stereo not given)	-11%[1.84 µM]	21µM*	-1%	10µM*
CCc1nnc(NC(=O)CCC(=O)N2CCN(CCOc3ccc(C)cc3)CC2)s1	-12%	23µM*	-1%	21µM*
CCN(CC)S(=O)(=O)c1ccc(N2CCN(CCO)CC2)nc1	0%	13%	0%	u
Cc1c(C(=O)OCc2nc3scc(-c4ccccc4)c3c(=O)[nH]2)cccc1[N+](=O)[O-]	-11%	u	-1%	21µM*
Cc1nc(N2CCOCC2)c2c(C(=O)N3CCN(c4cccc(C)c4C)CC3)c(C)oc2n1	-10%	x	3%	-2%
COc1ccccc1N1CCN(C(=O)CCCNC(=O)Cn2cnc3sc(C)c(C)c3c2=O)CC1	7%	-5%	0%	23µM*
CN(C)c1ccc(C2CC(c3cccc(NS(C)(=O)=O)c3)=NN2C(=O)c2ccccc2)cc1 (stereo not given)	u	u	3%	23µM*
CC(=O)c1ccc(Nc2ccc([N+](=O)[O-])c3nonc23)cc1	u	1%	11µM*	-1%
C[C@H](O)[C@@H]1CN2CCc3c([nH]c4ccc(-c5ccc6c(c5)OCO6)cc34)[C@@H]2C[C@@H]1N(C)C(=O)NC1CCCCC1	x	x	0%	x
SMILES	A549 viability	ELG1 DNA repair	Nrf2 activator	Nrf2 inh
Cc1cc(C2(c3ccc(O)c(C)c3)OC(=O)c3ccccc32)ccc1O	-3%	0%	3%	10%
O=C(N[C@@H](Cc1ccccc1)C(=O)N1CCN(S(=O)(=O)c2ccccc2F)CC1)c1ccco1	0%	-14%	0%	-4%
C[C@H](CO)N1C[C@H](C)[C@@H](CN(C)CC2CCCCC2)Oc2c(NC(=O)CCC(F)(F)F)cccc2C1=O	-26%	-23%	-1%	18µM*
Cc1cccc(N2CCN(C(=O)CCCn3c(=S)[nH]c4cc5c(cc4c3=O)OCO5)CC2)c1C	-3%	10µM*	2%	u
CCCCn1c(SCC(=O)NCc2ccc(C)cc2)nc2c(sc3ccccc32)c1=O	1%	x	-1%	x
O=C(Nc1ccc2c(c1)OCO2)N1CCN(c2cccc(C(F)(F)F)c2)CC1	-22%	-7%	0%	23µM*
COc1ccc(OC)c(NC(=O)c2c(NCc3ccc(N(C)C)cc3)sc3c2CCCC3)c1	u	x	7%	x
COCCCNc1nc(-c2ccncc2)nc2ccccc12	-5%	18µM*	0%	-20%
Cc1ccnc(NS(=O)(=O)c2ccc(NC(=O)C3C4C=CC(C4)C3C(=O)O)cc2)n1 (stereo not given)	-5%	-4%	-1%	4%
C/C(=N\NC(=O)c1ccc(N/N=C(\C)c2ccncc2)cc1)c1ccncc1	-9%	23µM*	3%	-5%
COc1ccc(S(=O)(=O)N2CCN(c3ccc4nnc(-c5ccc(F)cc5)n4n3)CC2)cc1	-16%	18µM*	1%	u
COc1ccc(CCNC(=O)c2cc(S(=O)(=O)N3CCC4(CC3)OCCO4)ccc2F)cc1OC	-1%	9.2µM*	2%	u
CCOC(=O)C1=C(C)NC(C)=C(C(=O)OCC)C1C(=O)OCC(=O)N(CC)C1CCS(=O)(=O)C1 (stereo not given)	-2%	-9%	2%	0%
CCCc1c(C(=O)N/N=C/c2cccnc2)nnn1-c1nonc1N	0%	-9%	-1%	-13%
COc1ccc(-c2nc3cccc(OC)c3c(=O)n2Cc2ccccc2)cc1COc1ccc(NC(C)=O)cc1	-13%	x	x	-15%
Cc1ccc2[nH]ccc(=O)c2c1	-6%	4%	4%	0%
Cc1nc(NC(=O)c2ccccc2)sc1-c1csc(NCc2ccccc2)n1	-16%	21µM*	3%	21µM*
Cc1nn(Cc2ccc(F)cc2)c(C)c1NC(=O)c1noc2c1CCCCC2	12%	18µM*	0%	u
Cc1cccc(C(O)c2cnc(C)n2Cc2ccccc2)c1 (stereo not given)	x	x	0%	x
O=C(CCc1ccc(S(=O)(=O)NCCc2ccccc2)cc1)Nc1ccc2c(c1)OCCO2	-5%	13µM*	0%	u
COC(=O)/C(C#N)=C/c1c(N2CCN(c3ccccc3)CC2)nc2c(C)cccn2c1=O	-9%	u	8%	u
O=C(CCCn1c(=S)[nH]c2cc3c(cc2c1=O)OCO3)N1CCN(c2ccccc2)CC1	x	-3%	0%	u
CCOC(=O)c1sc(NC(=O)c2cc(-c3ccc(C)cc3)nc3ccccc23)c(C#N)c1C	1%	u	0%	22%
O=C(OCc1cn([C@H]2CN(CC3CCCCC3)[C@@H](c3ccc(Cl)cc3)C[C@@H]2O)nn1)c1ccccc1	x	x	-2%	x
CC(C)NC(=O)N1Cc2cc(C(=O)NC3CCCCC3)nc(-c3cccc(-c4cccnc4)c3)c2[C@@H]1CCO	x	x	2%	x
Cc1cc(-c2ccccc2)c2c(=O)[nH][nH]c2n1	-2%	0%	-1%	u
COc1ccc(/C=C2\Sc3ccc(C(=O)NCc4cccnc4)cc3N(C)C2=O)cc1OC	-6%	18µM*	5%	u

From PubChem BioAssay
